Screening results: PubChem, NMMLSC
Hits are enriched below; roughly 1.2% of the tested compounds scored in any of these assays.
Avidin bead fluor – compound fluoresces at 488/530 nm on avidin beads. compound fluorescence 488/530 nm, flow cytometry; active compounds read high. fluorescence (KMESF) at 10 µM. actives 0.38% (n = 220,000); in the data active = fluorescence above about 47
GSH fluor – GSH bead compound fluorescence profile | fluorescence (KMESF) at 10 µM | AID 1776 | GSH beads flow cytometry, compound fluorescence 488/530 nm; active compounds read high | actives 0.25% (n = 190,000); in the data active = fluorescence above about 89;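 also: glutathione beads carrying GST-tagged Bcl family fusion proteins plus one bare bead set; values are compound well signal with DMSO vehicle wells as background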
RGS7-Gao reg – regulators of human RGS7-Galphao interaction | Multiplexed bead flow cytometry, RGS7-Galphao binding; actives lie on both sides | binding response (% of control), % at 10 µM | actives 0.35% (n = 220,000); in the data active = binding response below about 49% or above about 150%; inconclusive = no clear call, values can overlap the other calls; inactive = in between;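 also: fluorescent Galphao held in activated GDP-AlF4 state binding bead-coupled RGS7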
RGS8-Gao – modulates binding of RGS8 to human Galphao; AID 1423; multiplexed bead flow cytometry; actives lie on both sides; response (percent of control binding), % at 10 µM; actives 0.34% (n = 220,000); P09471; in the data active = response below about 60% or above about 140%; inactive = in between;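 also: Galphao activated as the GDP aluminium fluoride complex binding bead-coupled RGS8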
RGS4-Gao reg – modulates binding of RGS4 to human Galphao. P09471. Multiplexed bead flow cytometry; actives lie on both sides. binding response (% of control), % at 10 µM. actives 0.33% (n = 220,000). AID 1415; in the data active = binding response below about 49% or above about 150%; inactive = in between;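 also: fluorescent Galphao activated with aluminum fluoride binding bead-coupled RGS4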
RGS16-Gao – RGS16-Galphao interaction regulator (human). O15492+P09471. bead-based flow cytometry RGS16-Galphao binding, fluorescence; actives lie on both sides. binding response (% of control), % at 10 µM. actives 0.38% (n = 220,000). AID 1441;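 also: Galphao activated by GDP with aluminum fluoride before binding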
Target sequence (O15492 whole entry, looked up): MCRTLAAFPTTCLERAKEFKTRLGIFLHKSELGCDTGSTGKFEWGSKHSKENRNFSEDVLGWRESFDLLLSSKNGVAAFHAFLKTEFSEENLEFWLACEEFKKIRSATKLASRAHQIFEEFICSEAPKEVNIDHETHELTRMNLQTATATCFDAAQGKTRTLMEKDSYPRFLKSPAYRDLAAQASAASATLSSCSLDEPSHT
Target sequence (P09471 whole entry, looked up): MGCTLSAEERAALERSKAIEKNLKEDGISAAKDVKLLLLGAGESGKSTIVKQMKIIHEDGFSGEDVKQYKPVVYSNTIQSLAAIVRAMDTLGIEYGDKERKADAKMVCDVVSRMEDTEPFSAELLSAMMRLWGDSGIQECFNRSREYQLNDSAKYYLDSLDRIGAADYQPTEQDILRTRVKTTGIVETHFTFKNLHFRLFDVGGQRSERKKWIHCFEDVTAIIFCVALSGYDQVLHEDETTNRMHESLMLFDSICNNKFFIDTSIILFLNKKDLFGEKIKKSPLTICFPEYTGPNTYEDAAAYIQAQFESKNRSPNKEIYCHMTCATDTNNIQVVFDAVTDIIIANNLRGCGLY
RGS-Gao – modulates binding between human RGS4 and Galphao; shares compounds with RGS16-Gao; multiplexed bead flow cytometry, RGS–Galpha-o binding; RGS4–Galpha-o binding response, % at 10 µM; actives 99% (n = 1,600);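 also: fluorescently labeled Galpha-o bound to GDP with aluminium fluoride binding biotinylated RGS beads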
Avidin counter – counter-screen: compounds disrupting biotin binding to avidin beads. shares compounds with RGS16-Gao. streptavidin beads, fluorescein-biotin binding, flow cytometry. inhibition, % at 10 µM. 1,700 tested, under 10 active. AID 1783;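 active = inhibition above 50%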;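 also: median green fluorescence of gated singlet beads compared with DMSO control wells; 0% = DMSO wells and 100% = complete loss of bead fluorescence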
RGS8-Gao confirm – confirmation of regulators of human RGS8-Galphao interaction. bead-based flow cytometry RGS8-Galphao binding, fluorescence; actives lie on both sides. binding response (% of control), % at 10 µM. shares compounds with RGS16-Gao. actives 3% (n = 1,700); in the data active = binding response below about 72% or above about 130%; inactive = in between;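 also: Galphao activated as GDP AlF4 complex before binding bead RGS8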
RGS7-Gao confirm – RGS7-Galphao interaction regulation, single point confirmation | bead-based flow cytometry RGS7-Galphao binding; actives lie on both sides | response (percent of control binding), % at 10 µM | actives 7.8% (n = 1,700) | shares compounds with RGS16-Gao | AID 1837; in the data active = response below about 75% or above about 130%; inactive = in between;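 also: fluorescent Galphao activated with GDP and aluminum fluoride binding bead-coupled RGS7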
RGS16-Gao single – confirmation of regulators of human RGS16-Galphao interaction | shares compounds with RGS16-Gao | bead-based flow cytometry, RGS16-Galphao binding; actives lie on both sides | response (% of control binding), % at 10 µM | actives 4% (n = 1,700) | AID 1838; in the data active = response below about 74% or above about 130%; inactive = in between;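 also: Galphao activated as the GDP aluminium fluoride complex binding bead-coupled RGS16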
RGS4-Gao single – confirmation of regulators of human RGS4-Galphao interaction. AID 1840. actives 4% (n = 1,700). RGS4-Galphao binding, multiplexed bead flow cytometry; actives lie on both sides. binding response (% of control), % at 10 µM. shares compounds with RGS16-Gao; in the data active = binding response below about 74% or above about 130%; inactive = in between
RGS19-Gao single – RGS19-Galphao interaction regulation, single point confirmation. shares compounds with RGS16-Gao. bead-based flow cytometry RGS19-Galphao binding; actives lie on both sides. response (percent of control binding), % at 10 µM. actives 5% (n = 1,700); in the data active = response below about 50% or above about 160%; inactive = in between;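 also: 100% = no compound control and 0% = blank background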
Active calls of the source: *; ? = inconclusive; . = no result given; [ ] = another dose, or the depositor's remark. Unless noted, no rule for the calls is given here.

SMILES	Avidin bead fluor	GSH fluor	RGS7-Gao reg	RGS8-Gao	RGS4-Gao reg	RGS16-Gao	RGS-Gao	Avidin counter	RGS8-Gao confirm	RGS7-Gao confirm	RGS16-Gao single	RGS4-Gao single	RGS19-Gao single
O=C(Nc1ccc2c(c1)OCO2)C1CCN(C(=O)c2ccc(Cl)cc2)CC1	12	25	101	100	102	105	.	.	.	.	.	.	.
O=C(C1CCC(N2C(=O)C3CC=CCC3C2=O)CC1)N1CCCCC1 (stereo not given)	6	7	118	170*[activator]	129	397	129*	0	110	108	119	110	114
COc1ccc(S(=O)(=O)N2CCOCC2)cc1NC(=O)Cc1ccccc1Cl	14	18	107	102	103	102	.	.	.	.	.	.	.
O=C(NCc1ccc2c(c1)OCO2)c1c[nH]c2ccc(S(=O)(=O)N3CCOCC3)cc2c1=O	9	28	94	86	96	50	.	.	.	.	.	.	.
O=C(NCCCN1CCN(Cc2ccccc2)CC1)C1CCN(S(=O)(=O)N2CCC3(CC2)OCCO3)CC1	12	18	?	94	93	92	.	.	.	.	.	.	.
CC1CC(=O)Nc2ccccc2N1S(=O)(=O)c1cccc(Cl)c1 (stereo not given)	15	10	97	100	100	94	.	.	.	.	.	.	.
CCn1nnc(NC(=O)CSc2ccc(Cl)cc2)n1	.	34	.	.	.	.	.	0	97	90	100	93	114
Cc1ccc(-n2ncc3c(=O)[nH]c(SCC(=O)N4CCC(C)CC4)nc32)cc1C	7	19	114	123	112	185*[activator]	112*	3	97	99	100	99	98
CCCC(=O)Nc1cccc(NC(=O)c2cccc([N+](=O)[O-])c2C)c1	16	10	109	121	110	205*[activator]	110*	-1	96	95	93	94	85
CC(=O)Oc1ccc2oc(C)c(C(=O)N3CCOCC3)c2c1	25	21	95	99	96	97	.	.	.	.	.	.	.
COc1ccc(NC(=O)Cn2c(C(C)C)nc(C)cc2=O)cc1Cl	6	20	95	96	96	91	.	.	.	.	.	.	.
COc1ccc(C)cc1-n1nnnc1SCC1CCCO1 (stereo not given)	2	24	21*	16*	26*	17*	.	-2	108	108	108	106	118
CC(C)(C)c1nc(NCCN2CCOCC2)c2nnn(Cc3ccccc3Cl)c2n1	7	55	125	153*[activator]	129	342	129*	10	99	70*	92	77	84
Cc1nn(-c2ccccc2)c(N)c1Sc1cccc([N+](=O)[O-])c1	12	8	122	120	111	202*[activator]	111*	-1	103	103	105	104	103
CCOC(=O)c1ccc(NC2OC(=O)c3ccccc32)cc1 (stereo not given)	.	17	.	.	.	.	.	2	104	109	106	103	107
CC(C)COc1ncnc2c1sc1nc3c(cc12)COC(C)(C)C3	75*	.	?	130	224*[activator]	206*[activator]	.	-1	102	100	101	100	92
